In PubChem BioAssay AID2427 (National Center for Advancing Translational Sciences (NCATS), 2010):
Calls of active or inactive are those of the source.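 The calls were made as follows: active = melting temperature shift above 3 C; inconclusive = shift above 1 C but not above 3 C; inactive = the rest.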

Biological target: 15-hydroxyprostaglandin dehydrogenase [NAD(+)] (Homo sapiens) (UniProt P15428)
Test: Thermal Shift Assay for Inhibitors of HPGD (15-Hydroxyprostaglandin Dehydrogenase)
Details: Recombinant HPGD thermal shift, SYPRO orange DSF, at 250 µM, stronger effect = higher value
Method: Assay Overview: Human 15-Hydroxyprostaglandin dehydrogenase (HPGD) catalyzes the inactivation of prostaglandin E2, and plays a major role in cancer biology by antagonizing the oncogenic potential of cyclooxygenase type 2 (COX2). Studies to assess the stability of human 15-PGDH in presence of compounds was performed as described (Niesen et al., 2007) with variations. References 1. Myung SJ, Rerko RM, Yan M, Platzer P, Guda K, Dotson A, Lawrence E, Dannenberg AJ, Lovgren AK, Luo G, Pretlow TP, Newman RA, Willis J, Dawson D, Markowitz SD. 15-Hydroxyprostaglandin dehydrogenase is an in vivo suppressor of colon tumorigenesis. Proc Natl Acad Sci U S A. 2006 Aug 8;103(32):12098-102. 2. Yan M, Rerko RM, Platzer P, Dawson D, Willis J, Tong M, Lawrence E, Lutterbaugh J, Lu S, Willson JK, Luo G, Hensold J, Tai HH, Wilson K, Markowitz SD. 15-Hydroxyprostaglandin dehydrogenase, a COX-2 oncogene antagonist, is a TGF-beta-induced suppressor of human gastrointestinal cancers. Proc Natl Acad Sci U S A. 2004 Dec 14;101(50):17468-73. 3. […]
HPGD was diluted to a final assay concentration of 1 uM in 100 mM Tris buffer, pH 8.0, containing 0.01% Tween-20 and 1:1000 SYPRO orange dye. […] Heat denaturation curves were recorded using a RT-PCR instrument (Mx3005p, Agilent) applying a temperature gradient of 2 degree C/min. […]

15-hydroxyprostaglandin dehydrogenase [NAD(+)] (Homo sapiens), sequence (P15428 whole entry, looked up): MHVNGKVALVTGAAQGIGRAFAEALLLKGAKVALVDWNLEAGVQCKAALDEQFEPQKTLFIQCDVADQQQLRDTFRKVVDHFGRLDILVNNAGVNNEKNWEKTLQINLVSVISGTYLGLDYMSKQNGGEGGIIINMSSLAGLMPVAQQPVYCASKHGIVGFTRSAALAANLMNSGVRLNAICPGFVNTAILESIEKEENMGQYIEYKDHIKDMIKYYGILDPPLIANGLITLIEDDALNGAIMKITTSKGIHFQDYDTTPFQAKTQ

O=P1(Nc2ccc(F)cc2)COc2ccccc2OC1
thermal shift (delta Tm): 0.5 C (inactive)
thermal shift (delta Tm) (measured here: delta Tm with NADH cofactor): 3.3 C
